From PubChem BioAssay AID504757 (Sanford-Burnham Center for Chemical Genomics, 2011) come the findings set out here.

Each structure is given as a SMILES string. The list shows a part of the results. Active and inactive are the calls of the source. No stated cut-off is given here; in the data, active means inhibition above about 39%; inactive means the rest.

This assay concerns the target Cysteine protease ATG4B (Homo sapiens) (UniProt Q9Y4P1). Kind of assay: ATG4B protease inhibitors, retest, confirmation, biochemical, fluorescence, single concentration (AID 504757). The note with it: ATG4B protease fluorescent substrate cleavage assay; at 8.33 µM; stronger effect = higher value.

Cysteine protease ATG4B (Homo sapiens), sequence (Q9Y4P1 whole entry, looked up): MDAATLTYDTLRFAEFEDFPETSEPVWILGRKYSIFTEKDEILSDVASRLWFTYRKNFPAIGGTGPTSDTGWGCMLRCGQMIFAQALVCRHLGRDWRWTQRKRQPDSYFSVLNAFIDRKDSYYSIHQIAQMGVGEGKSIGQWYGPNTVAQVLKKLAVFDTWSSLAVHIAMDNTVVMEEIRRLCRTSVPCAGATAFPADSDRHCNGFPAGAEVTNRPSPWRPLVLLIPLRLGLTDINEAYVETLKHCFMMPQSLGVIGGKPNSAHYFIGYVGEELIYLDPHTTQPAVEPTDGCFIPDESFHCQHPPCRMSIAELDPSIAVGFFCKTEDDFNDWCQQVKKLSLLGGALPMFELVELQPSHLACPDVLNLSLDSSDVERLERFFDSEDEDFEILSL

With `OC(CNCc1ccc(Cl)c(Cl)c1)c1ccccc1` (stereo unspecified), the inhibition – broadly, the percentage by which the read-out fell short of the control – is 73.9% (active).

As to `CC(=O)Nc1ccc(C(=O)Nc2nc(-c3cc(C)n(Cc4ccccc4)c3C)cs2)cc1`, the inhibition was 62.7% (active).

Consider `Clc1ccccc1CSc1nnc(-c2ccco2)c(-c2ccco2)n1`, for which the inhibition is 64.1% (active).

Regarding `CCCOc1ccc2c3c(c(=O)oc2c1OCCC)CCC3`, the inhibition is 60.3% (active).

`Cc1ccc(-c2cc(C(=O)N3CCc4ccccc4C3)no2)cc1`: the inhibition is 66.7% (active).

`CCc1ccc2c(c1)C(c1ccc([N+](=O)[O-])cc1)=NNC(c1ccccc1)=N2`: the inhibition is 51.2% (active).

As for `CN(C)Cc1ccc(F)cc1Sc1cc(Cl)ccc1Cl`, the inhibition is 67.4% (active).

Turning to `CCCC1=Nc2cc(C(=O)NCc3ccco3)ccc2Sc2ccccc21`, the inhibition is 54.3% (active).

Turning to `FC(F)(F)Oc1ccc(NC(=S)NCc2ccccc2)cc1`, the inhibition is 71.7% (active).

With `COC(=O)N/N=C/c1cn(CCCOc2ccc(C)cc2)c2ccccc12`, the inhibition was 64.9% (active).

Regarding `CCOC(=O)C(C)Sc1nc2ccccc2c(=O)n1CC1CCCCC1` (stereo unspecified), the inhibition is 54.5% (active).

With `O=C(O)CCn1cc(/C=C/C(=O)c2ccc(Cl)cc2)c(-c2cccc(Br)c2)n1`, the inhibition was 56.8% (active).

Consider `Cc1ccc(-n2c(SCC(=O)N/N=C/C=C/c3ccccc3[N+](=O)[O-])nc3ccccc3c2=O)cc1`, for which the inhibition was 46.6% (active).

In the case of `Cc1ccc(CSc2nc(-c3ccccc3)c(C#N)c(=O)[nH]2)cc1`, the inhibition was 54.3% (active).

Regarding `O=C1Nc2cc(Cl)c(Cl)cc2N(O)N1c1cc(Cl)cc(Cl)c1`, the inhibition is 64.3% (active).

As to `COc1ccc(/C=C2\CCc3ccccc3C2=O)c(OC)c1OC`, the inhibition was 90.7% (active).

Turning to `O=C(O)C(c1ccccc1)N1C(=O)/C(=C\c2ccc(-c3cccc(Cl)c3)o2)SC1=S` (stereo unspecified), the inhibition was 38.8% (active).

`NC(=O)c1sc2nc3c(c(-c4ccccc4)c2c1N)CCC3`: the inhibition was 57.5% (active).

As for `Cc1ccc(N=C2NC(=O)/C(=C/C=C/c3ccco3)S2)cc1C`, the inhibition was 66.8% (active).

On to `CCOC(=O)c1c(-c2ccccc2)oc2cc(Br)c(O)c(C=O)c12`, for which the inhibition is 79% (active).

As to `COc1ccc(/C=C2/SC(=O)N(CCCCCC(=O)Nc3ccccc3C(=O)O)C2=S)cc1`, the inhibition is 56.7% (active).
